Hit rate of the full screen: of about 2,100 compounds, about 1,100 (52%) were called active. Roughly 29% stayed inconclusive and do not appear here. The call rests on the fitted dose curve; in most records, active means well fitted inhibition curve with a large enough effect; inconclusive means small, poorly fitted or top-dose-only effect; inactive means no such curve, though single readings can be large or run the other way. The set was probably picked from earlier hits. This is one part of the list.
target: DNA dC->dU-editing enzyme APOBEC-3F (Homo sapiens) (UniProt Q8IUX4); assay: qHTS for inhibitors of Vif-A3F interactions: Cherry picks counterscreen; details: HeLa A3F-eYFP/Vif cells, eYFP fluorescence, 24 h; series mostly up to 46.1 µM; activity, negative = inhibitor: at the top concentration; further: nearly all actives have a fitted effect of over 65% in size
How it was run: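 HeLa cells stably expressing A3F-eYFP and Vif, cultured overnight, then treated 24 h at 37 degrees C with compounds at several concentrations; yellow fluorescence (488 nm Ex/500-530 nm Em) imaged on Acumen; MG132 positive control.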
On the % scale 0 is the no-effect control and ±100 the full control effect; potency means the concentration at half of the fitted maximal effect.

Chain of DNA dC->dU-editing enzyme APOBEC-3F (Homo sapiens) (Q8IUX4 whole entry, looked up): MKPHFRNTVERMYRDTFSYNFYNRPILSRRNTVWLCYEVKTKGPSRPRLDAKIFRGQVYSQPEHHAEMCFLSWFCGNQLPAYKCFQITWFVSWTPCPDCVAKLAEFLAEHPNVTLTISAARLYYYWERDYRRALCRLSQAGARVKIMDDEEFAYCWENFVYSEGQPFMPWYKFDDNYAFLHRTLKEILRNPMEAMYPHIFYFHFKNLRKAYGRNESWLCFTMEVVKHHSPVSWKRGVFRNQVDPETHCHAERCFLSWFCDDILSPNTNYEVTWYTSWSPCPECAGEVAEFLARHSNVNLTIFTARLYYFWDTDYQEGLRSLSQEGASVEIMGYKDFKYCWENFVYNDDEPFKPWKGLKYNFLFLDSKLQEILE

SMILES	activity, negative = inhibitor	Potency
CCc1ccc(CNC(=O)Cc2ccc(NC(=O)C3=C(C)OCCS3)cc2)cc1	–	1.12 µM (active)
Cc1ccc(C(=O)c2cc([N+](=O)[O-])ccc2N2CCOCC2)cc1C	–	1.77 µM (active)
Cn1cccc1/C=C1\SC(=Nc2ccccc2)NC1=O	–	5.59 µM (active)
O=C(NC1CCCCC1)c1cccc2c1C(=O)c1ccc(N3CCC(Cc4ccccc4)CC3)cc1S2(=O)=O	–	15.8 µM (active)
Cc1cc(C)n(-c2nc3c(c(=O)[nH]c(=O)n3C)n2CC(O)COc2ccc(Cl)cc2Cl)n1 (stereo unspecified)	–	2.23 µM (active)
CCSC1=N/C(=C\C=C2/Oc3ccccc3N2CC)C(=O)S1	–	14.6 µM (active)
CCN(CC)c1ccc(/C=C(/C#N)c2nc3ccccc3[nH]2)c(OC(C)C)c1	–	0.366 µM (active)
Cc1ccc(-c2cc(NC=O)c3ncc(-c4cnn(C)c4)n3c2)cc1	–	5.59 µM (active)
Cc1cccc2cc3c(N)c(C(=O)N4CCc5ccccc54)sc3nc12	–	6.51 µM (active)
CC(=Nc1ccccc1)C1=C(O)C(Cc2ccccc2)NC1=O (stereo unspecified)	–	0.314 µM (active)
O=C(c1ccccn1)C1CCCN(Cc2cn[nH]c2-c2cc3ccccc3o2)C1 (stereo unspecified)	5.43% [at 36.9 µM] (inactive)	–
Cc1cccc(N2CCN(Cc3cn(C)nc3-c3ccccc3F)CC2)n1	–	6.27 µM (active)
CC(=O)Nc1cccc(-c2ccnc3c2CC(C(=O)Nc2ccc4c(c2)OCO4)O3)c1 (stereo unspecified)	–	4.44 µM (active)
Cc1ccc(CN(C(=O)c2ccccc2F)c2ccccn2)o1	-16.2% (inactive)	–
CCCN1CCc2c(sc(NC(=S)NC(=O)c3ccccc3)c2C#N)C1	–	16.4 µM (active)
Cc1cccc2cc3c(N)c(C(=O)Nc4ccc(N5CCOCC5)cc4)sc3nc12	–	12.5 µM (active)
COC(=O)c1c(-c2cccnc2)csc1NC(=O)c1ccc2c(c1)OCO2	-20.7% (inactive)	–
COCCCNC(=S)N/N=C/c1ccc(OC)cc1	-7.86% (inactive)	–
Cc1cccc(-n2c(N)c(-c3nc4ccccc4n3C)c3nc4ccccc4nc32)c1	-9.95% (inactive)	–
O=C1CN(C(=O)c2cc(Br)c(Br)s2)c2ccccc2N1	–	6.27 µM (active)
COc1ccccc1N1C(=O)c2cccc3c(C(=O)O)ccc(c23)C1=O	-7.57% [at 36.9 µM] (inactive)	–
Cc1ccc(-c2nc(-c3cc4cccc(OCc5cccc(F)c5)c4oc3=O)no2)cc1	–	23.1 µM (active)
O=S(=O)(Nc1nc2ccccc2nc1N1CCc2ccccc2C1)c1ccc(Br)cc1	–	23.1 µM (active)
CC1CCN(C(=O)C(C)Sc2nc(-c3ccccc3)cc(C(F)(F)F)n2)CC1 (stereo unspecified)	-2.71% (inactive)	–

SMILES	activity, negative = inhibitor	Potency
Cc1nc2c3ccccc3n(Cc3ccccc3F)c2s1	–	17.7 µM (active)
CCCCN1C(=O)/C(=C/C=C2\Oc3ccccc3N2CC)SC1=S	-0.0599% [at 36.9 µM] (inactive)	–
O=c1[nH]cnc2n[nH]nc12	–	10.3 µM (active)
N#CC1=C2SCC(O)(c3ccccc3)N2C(=O)CC1c1ccccc1 (stereo unspecified)	–	4.98 µM (active)
Cc1ccccc1-n1c(/C=C/c2c(C)n(C)c3ccccc23)nc2ccccc2c1=O	–	18.4 µM (active)
Cc1cc(NC(=O)/C(C#N)=C\c2ccc(-c3ccc(SC(F)F)cc3)o2)n(-c2ccccc2)n1	–	8.2 µM (active)
Cc1nc2c3cc(F)ccc3n(Cc3ccccc3F)c2s1	–	12.5 µM (active)
CCn1c(/C=C/c2ccc([N+](=O)[O-])o2)nc2ccccc2c1=O	–	11.6 µM (active)
Cc1ccc2nc3c(cc(S(=O)(=O)c4ccccc4)c(=N)n3Cc3ccco3)c(=O)n2c1	-23% (inactive)	–
O=C(Cn1ncc(Cl)c(Cl)c1=O)Nc1ccc2c(c1)OCO2	–	15.8 µM (active)
CN(C)c1ccc(/C=C/c2ccnc3ccccc23)c(N)c1	–	8.2 µM (active)
Cc1cc(C(F)(F)F)c(C#N)c(SCC(=O)Nc2nc3ccccc3s2)n1	–	16.4 µM (active)
C=CCN1C(=O)c2ccc(C(=O)N(CC(C)C)c3c(N)n(CCCC)c(=O)[nH]c3=O)cc2C1=O	-17.4% [at 36.9 µM] (inactive)	–
Cc1cc(C)c(C(=O)N(CCN(C)C)CC2CCCN(Cc3ccccc3F)C2)o1 (stereo unspecified)	-1.53% (inactive)	–
Cc1cc(N/N=C/c2ccc(O)cc2O)nc(-n2nc(C)cc2C)n1	1.63% [at 36.9 µM] (inactive)	–
C=CCn1cc(/C=C/c2cc[n+](C)cc2)c2ccccc21	–	0.198 µM (active)
CN(/N=C/c1ccc(N(C)C)cc1)C1=NS(=O)(=O)c2ccccc21	–	11.2 µM (active)
COc1ccc2c(n1)Sc1nc3ccccc3nc1N2	–	3.26 µM (active)
COc1cc(OC)cc(C(=O)N2CC(=O)Nc3ccccc32)c1	–	1.25 µM (active)
Cc1ccc(CNC(=O)Cc2ccc(-n3cccc3)cc2)cc1	–	3.53 µM (active)
CN(C)c1ccc(/C=C/c2nccc3ccccc23)cc1	–	20.6 µM (active)
COc1cc(N2CCCC2)c(OC)cc1/C=C1/NC(=S)NC1=O	–	1.58 µM (active)
COc1cc(/C=C2\SC(=S)N(NC(=O)c3ccccc3OC)C2=O)ccc1O	-11.7% (inactive)	–
CCOc1ccc(-c2cc(C(=O)NCCc3ccc(OC)c(OC)c3)c3c(-c4ccc(F)cc4)[nH]nc3n2)cc1	–	16.4 µM (active)

SMILES	activity, negative = inhibitor	Potency
CCOc1cc(C(=O)NN=C2CCCC2)cc(OCC)c1OCC	4.99% [at 36.9 µM] (inactive)	–
Cc1ccc2oc(/N=C(\N)NC(=O)C(C)(C)C)nc2c1	0.425% (inactive)	–
COc1ccc(OC)c(C2CC(=O)c3c([nH]c(C(=O)OCC4CCCO4)c3C)C2)c1 (stereo unspecified)	–	12.5 µM (active)
Cc1cc(C)nc(NC(=S)Nc2cccc(Cl)c2Cl)c1	-15.2% (inactive)	–
COCCNC(=S)N/N=C/c1ccc(-c2ccc([N+](=O)[O-])cc2)o1	–	15.8 µM (active)
CN1CCN(c2ccc([N+](=O)[O-])cc2C(=O)c2ccc(Br)cc2)CC1	–	4.98 µM (active)
COc1cc(/C=C(\C#N)c2nc3ccc(C)cc3[nH]2)ccc1OC(C)C	–	20.6 µM (active)
COc1cc(C2C(C#N)=C(N)Oc3cc(O)ccc32)cc2c1OCO2 (stereo unspecified)	–	15.8 µM (active)
Cc1c(C(=O)C(=O)N2CCCc3ccccc32)c2ccccc2n1C	–	8.86 µM (active)
N=C1/C(=C\c2coc3ccccc3c2=O)C(=O)N=C2SC(c3ccncc3)=NN12	–	20.6 µM (active)
Cn1cccc1/C=C1\SC(=Nc2ccc(O)cc2)NC1=O	–	6.27 µM (active)
Cc1ccc2nsnc2c1NC(=O)c1ccc(-c2cc(Cl)ccc2Cl)o1	–	14 µM (active)
Cc1ccc(S(=O)(=O)N2CCCCC2CCNC(=O)C(=O)NCc2ccco2)cc1 (stereo unspecified)	–	14 µM (active)
COC(=O)COc1cccc2c(=O)n(CC(=O)NCc3ccccc3)ccc12	–	4.44 µM (active)
CN(C)c1ccc(/C=C/c2ccncc2)cc1	–	9.2 µM (active)
FC(F)(F)c1ccccc1NC(=S)NN=C1CCCCCC1	5.84% (inactive)	–
COc1ccc(-n2nnnc2-c2cccc(OC)c2)cc1	–	1.25 µM (active)
COc1ccc2oc(-c3ccccc3[N+](=O)[O-])cc(=O)c2c1	–	6.27 µM (active)
CCOc1ccc(S(=O)(=O)N(CC(=O)N/N=C/c2ccc(-c3ccc([N+](=O)[O-])cc3)o2)c2ccccc2)cc1	–	3.53 µM (active)
CCCN1C(=O)C(Cc2nc3ccccc3c(=O)n2CC)c2cc(Br)ccc21 (stereo unspecified)	2.23% (inactive)	–
Cn1cccc1/C=C1\SC(=Nc2cccc(O)c2)NC1=O	–	17.7 µM (active)
COc1cc2c3nnc(-c4ccccc4)c-3cn(Cc3ccccc3F)c2cc1OC	–	3.66 µM (active)
O=C(COc1ccc(C(=O)c2ccccc2)cc1)NCc1ccc(F)cc1	–	1.98 µM (active)
COc1cccc2nccc(/C=C/c3ccc(N(C)C)cc3)c12	–	20.6 µM (active)

SMILES	activity, negative = inhibitor	Potency
N#CC1=C(N)Oc2ccc3ccccc3c2C1c1cccnc1 (stereo unspecified)	–	2.8 µM (active)
COc1cc(C(=O)NCCOc2cc(C)cc(C)c2)cc(OC)c1OC	–	2.8 µM (active)
COc1ccccc1NC(=O)c1sc2ncn(CC(=O)Nc3ccccc3)c(=O)c2c1C	–	20.6 µM (active)
CC(C)CN(CC(C)C)c1ccc(/C=C/c2ccnc3ccccc23)cc1	–	20.6 µM (active)
COc1ccccc1C(=O)N1CCN(c2cccc(Cl)c2)CC1	–	1.25 µM (active)
CCCCn1c(N)c(N(CCC(C)C)C(=O)c2ccc([N+](=O)[O-])o2)c(=O)[nH]c1=O	-13.3% (inactive)	–
CCc1ccc(NC(=O)c2sc3nc(C)c(C(=O)Nc4ccc(C)cc4C)c(-c4ccco4)c3c2N)cc1	–	16.4 µM (active)
COc1ccc(CN(C(C)=O)c2cccc(C)c2C)cc1	–	15.8 µM (active)
CN(C)c1ccc(/C=C2\C(=N)N3N=C(CC(=O)N4CCCCC4)SC3=NC2=O)cc1	–	3.26 µM (active)
COC(=O)Cn1c(C)c(/C=C/c2cc[n+](C)cc2)c2ccccc21	–	9.2 µM (active)
Cc1ccc2nc(/C(C#N)=C/c3ccc(-c4ccc(F)cc4F)o3)[nH]c2c1	–	4.61 µM (active)
CCOC(=O)C1C(=O)C=C(/C=C/c2ccc(N(C)C)cc2)CC1c1ccccc1 (stereo unspecified)	–	16.4 µM (active)
COc1ccc2nc3ccccc3nc2c1NC(=O)c1ccc(Cl)cc1	–	23.1 µM (active)
N#Cc1c(C(F)(F)F)cc(-c2cccs2)nc1SCC(=O)Nc1ccc(Cl)cc1	–	7.31 µM (active)
CCN(CC)c1ccc2cc(C(N)=O)c(=N)oc2c1	37.6% (inactive)	–
COc1cccc(Nc2nc(Nc3ccc(Cl)c(C(=O)O)c3)nc(C)c2[N+](=O)[O-])c1	-17.5% [at 36.9 µM] (inactive)	–
CCOc1ccc(CN2C(=O)c3ccccc3Sc3ccc(C(=O)O)cc32)cc1	–	7.31 µM (active)
CCOC1=C/C(=C/c2c(N)n3nc(-c4ccccc4)sc3nc2=O)C=CC1=O	7.32% (inactive)	–
O=S(=O)([N-]c1nc2ccccc2nc1-[n+]1ccc(-c2ccncc2)cc1)c1ccccc1	–	18.4 µM (active)
COc1cc(/C=C2\C(=N)N3N=CSC3=NC2=O)cc(Br)c1OC(=O)c1ccco1	28.5% (inactive)	–
COc1ccc(NC(=O)/C(C#N)=C/C=C/c2ccco2)cc1	–	6.27 µM (active)
COc1ccc2ccccc2c1C1NC(=O)c2ccccc2N1 (stereo unspecified)	–	4.98 µM (active)
c1ccc2c(c1)nc(N1CCOCC1)c1nnnn12	–	20.6 µM (active)
COc1cc(C(=O)Nc2ccc(C)cc2)c2ccccc2n1	–	1.77 µM (active)
